Test results from PubChem BioAssay (NCI).
About 83,000 compounds went through this panel and 20% of them were active in at least one assay; those are over-represented in the sample as a whole.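 How to read the values: 0–100, growth inhibition (40 = 60% inhibited); 0, no net growth; -100 to 0, cell death (-40 = 40% of starting cells died; -100 = all dead).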 Active and inactive are the calls of the source. The calls were made as follows: active = growth percent below 10; inactive = the rest.

Each compound was assayed on A498 renal (assay: NCI-60 one-dose screen, 48 h (100 = growth as untreated, 0 = no growth, -100 = all killed)). Details: 10 µM unless noted.
For `Nc1cc2ccccc2c(=O)n1NC(=O)c1ccc(I)cc1`, the growth was 103% (inactive). For `CC(=O)Nc1cccc(Nc2nc(N[C@H]3CCCc4ccccc43)c3ccccc3n2)c1`, the growth was 105% (inactive). In the case of `CCN(CC)C(=O)N/C(N)=N/c1nc2ccccc2s1`, the growth is reported as 55.6% (inactive). `O=C(O)c1cccc(-c2ccc(/C=N/NC(=O)c3[nH]c4ccc(Br)cc4c3-c3ccccc3)o2)c1` was tested, and the growth was 95.3% (inactive). For `NS(=O)(=O)c1ccc(-n2cc(-c3cccc(NC(=O)c4cc(C(F)(F)F)cc(C(F)(F)F)c4)c3)nn2)cc1`, the growth was 152% (inactive). For `C[C@H](Nc1nc(NCCc2ccccc2)nc2ccccc12)c1ccccc1`, the growth was -69.5% (active). `C(=C\c1cc(/C=C/c2ccccc2)c2ccccc2n1)/c1ccccc1` was tested, and the growth was 132% (inactive). `C=C1CC[C@@H]2[C@]3(C)COC(c4cn(-c5ccccc5)nc4-c4ccccc4)O[C@@H]3CC[C@@]2(C)[C@@H]1C/C=C1/C(=O)OC[C@H]1O` (stereo partly specified) was tested, and the growth was -13.9% (active). For `N#Cc1c(-c2cccc3ccccc23)cc(-c2cccc(OCC(=O)O)c2)[nH]c1=O`, the growth was 99.3% (inactive). In the case of `O=C(/C=C/c1cccc(OCc2ccc(F)cc2)c1)c1nc2ccccc2[nH]1`, the growth is reported as 112% (inactive). For `CCOC(=O)C1=C(N)N(c2ccccc2)C2=C(C(=O)CC(C)(C)C2)C1c1cccc(Cl)c1Cl` (stereo unspecified), the growth was 128% (inactive). For `CC(C)c1ccc2c(N)c(C(=O)Nc3ccc(C(F)(F)F)cn3)sc2n1`, the growth was 115% (inactive). For `COc1ccc2cc([C@H](C)C(=O)N/N=C/c3ccc(Br)cc3)ccc2c1`, the growth was 107% (inactive). `CC(=O)Oc1ccccc1C(=O)[Se]CC(=O)Nc1cccc(C(F)(F)F)c1` was tested, and the growth was -61% (active). For `COc1ccc(NC(=O)c2sc3nc(C(C)C)ccc3c2N)cc1`, the growth was 84.4% (inactive). For `CC1=C(C(=O)OCc2ccccc2)C(c2c(O)cc(O)cc2O)n2c(nc3ccccc32)N1` (stereo unspecified), the growth was 102% (inactive). With `N#Cc1ccc(/C=N/NC(=O)c2[nH]c3ccc(Br)cc3c2-c2ccccc2)o1` the growth was 78.1% (inactive). In the case of `CC1=C(C(=O)OC(C)C)C(c2cccc(O)c2)NC(=S)N1` (stereo unspecified), the growth is reported as 125% (inactive). For `COc1cc(-c2ccc(/C=N/NC(=O)c3[nH]c4ccc(Br)cc4c3-c3ccccc3)s2)cc(OC)c1OC`, the growth was 130% (inactive). `COc1cc(/C=C/C(=O)c2nnn(-c3ccc(Cl)cc3)c2C)cc(OC)c1OC` was tested, and the growth was 132% (inactive). With `CC1=C(C(=O)OCc2ccccc2)C(c2ccc(-n3cncn3)cc2)n2c(nc3ccccc32)N1` (stereo unspecified) the growth was 79.8% (inactive). `COc1cc(-c2cc(-c3cccc(OCC(=O)O)c3)[nH]c(=O)c2C#N)cc(OC)c1OC` was tested, and the growth was 101% (inactive). `CSc1ccc(C(=O)Nc2ccc3nn(/C(C#N)=C/c4ccccn4)nc3c2)cc1` was tested, and the growth was 56.8% (inactive). With `CSc1ccc(NC(=O)c2ccc3nn(/C(C#N)=C/c4ccccn4)nc3c2)cc1` the growth was -33.9% (active). With `CC1CCCCN1CCCNC(=O)N/C(N)=N/c1nc2ccccc2s1` (stereo unspecified) the growth was 104% (inactive). `O=C(O)c1ccc(-c2ccc(/C=N/NC(=O)c3[nH]c4ccc(Br)cc4c3-c3ccccc3)s2)cc1` was tested, and the growth was 40% (inactive). In the case of `CSc1ccccc1NC(=O)c1ccc2nnn(/C(C#N)=C/c3ccccn3)c2c1`, the growth is reported as 82.9% (inactive). For `Clc1cccc(Cl)c1/C=C/c1cc(/C=C/c2ccc(Br)cc2)c2ccccc2n1`, the growth was 142% (inactive). In the case of `C=C1CC[C@@H]2[C@]3(C)COC(c4cn[nH]c4-c4ccc(OC)cc4)O[C@@H]3CC[C@@]2(C)[C@@H]1C/C=C1/C(=O)OCC1O` (stereo partly specified), the growth is reported as 50.2% (inactive). In the case of `CSc1ccc(C(=O)Nc2ccc3nnn(/C(C#N)=C/c4ccccn4)c3c2)cc1`, the growth is reported as 59.3% (inactive). For `CC(=O)Nc1cccc(Nc2nccc(N[C@@H](C)c3ccccc3)n2)c1`, the growth was 68% (inactive). With `O=C(N/N=C/c1ccc(-c2ccc(O)cc2)s1)c1[nH]c2ccc(Br)cc2c1-c1ccccc1` the growth was -8.65% (active). With `COc1cc(CNC(=O)/C=C/c2ccc3c(c2)OCO3)ccc1OCc1cn(-c2cccc(C(F)(F)F)c2)nn1` the growth was 57.7% (inactive). In the case of `O=C(O)c1ccc(-c2ccc(/C=N/NC(=O)c3[nH]c4ccc(Br)cc4c3-c3ccccc3)o2)cc1`, the growth is reported as 98.5% (inactive). In the case of `CCCCOc1ccc(NC(=O)c2sc3nc(C)ccc3c2N)cc1`, the growth is reported as 37.1% (inactive). In the case of `Cc1ccc2c(N)c(C(=O)Nc3ccc(-c4ccccc4)cc3)sc2n1`, the growth is reported as 114% (inactive). For `COc1ccc2nc(Nc3cccc(NC(=O)c4ccc(CN5CCCN(C)CC5)c(C(F)(F)F)c4)c3)ccc2c1`, the growth was -53.3% (active). In the case of `N#Cc1c(-c2cccnc2)cc(-c2ccc3ccccc3c2)[nH]c1=O`, the growth is reported as 111% (inactive).

What follows are compounds tested on CCRF-CEM leukemia in the same assay as above. Details: 10 µM unless noted.
For `Nc1cc2ccccc2c(=O)n1NC(=O)c1ccc(I)cc1`, the growth was 97.8% (inactive). For `CC(=O)Nc1cccc(Nc2nc(N[C@H]3CCCc4ccccc43)c3ccccc3n2)c1`, the growth was 103% (inactive). `CCN(CC)C(=O)N/C(N)=N/c1nc2ccccc2s1` was tested, and the growth was 41.9% (inactive). `O=C(O)c1cccc(-c2ccc(/C=N/NC(=O)c3[nH]c4ccc(Br)cc4c3-c3ccccc3)o2)c1` was tested, and the growth was 9.68% (active). `NS(=O)(=O)c1ccc(-n2cc(-c3cccc(NC(=O)c4cc(C(F)(F)F)cc(C(F)(F)F)c4)c3)nn2)cc1` was tested, and the growth was 75.4% (inactive). With `C[C@H](Nc1nc(NCCc2ccccc2)nc2ccccc12)c1ccccc1` the growth was -16.3% (active). With `C(=C\c1cc(/C=C/c2ccccc2)c2ccccc2n1)/c1ccccc1` the growth was 60.8% (inactive). For `C=C1CC[C@@H]2[C@]3(C)COC(c4cn(-c5ccccc5)nc4-c4ccccc4)O[C@@H]3CC[C@@]2(C)[C@@H]1C/C=C1/C(=O)OC[C@H]1O` (stereo partly specified), the growth was 31.5% (inactive). With `N#Cc1c(-c2cccc3ccccc23)cc(-c2cccc(OCC(=O)O)c2)[nH]c1=O` the growth was 96.8% (inactive). In the case of `O=C(/C=C/c1cccc(OCc2ccc(F)cc2)c1)c1nc2ccccc2[nH]1`, the growth is reported as 6.9% (active). In the case of `CCOC(=O)C1=C(N)N(c2ccccc2)C2=C(C(=O)CC(C)(C)C2)C1c1cccc(Cl)c1Cl` (stereo unspecified), the growth is reported as 54.8% (inactive). With `CC(C)c1ccc2c(N)c(C(=O)Nc3ccc(C(F)(F)F)cn3)sc2n1` the growth was 34.1% (inactive). `COc1ccc2cc([C@H](C)C(=O)N/N=C/c3ccc(Br)cc3)ccc2c1` was tested, and the growth was 101% (inactive). `CC(=O)Oc1ccccc1C(=O)[Se]CC(=O)Nc1cccc(C(F)(F)F)c1` was tested, and the growth was 24.6% (inactive). For `COc1ccc(NC(=O)c2sc3nc(C(C)C)ccc3c2N)cc1`, the growth was 54.6% (inactive). In the case of `CC1=C(C(=O)OCc2ccccc2)C(c2c(O)cc(O)cc2O)n2c(nc3ccccc32)N1` (stereo unspecified), the growth is reported as 38.1% (inactive). In the case of `N#Cc1ccc(/C=N/NC(=O)c2[nH]c3ccc(Br)cc3c2-c2ccccc2)o1`, the growth is reported as -3.51% (active). With `CC1=C(C(=O)OC(C)C)C(c2cccc(O)c2)NC(=S)N1` (stereo unspecified) the growth was 98.6% (inactive). With `COc1cc(-c2ccc(/C=N/NC(=O)c3[nH]c4ccc(Br)cc4c3-c3ccccc3)s2)cc(OC)c1OC` the growth was 73.2% (inactive). With `COc1cc(/C=C/C(=O)c2nnn(-c3ccc(Cl)cc3)c2C)cc(OC)c1OC` the growth was -19.2% (active). In the case of `CC1=C(C(=O)OCc2ccccc2)C(c2ccc(-n3cncn3)cc2)n2c(nc3ccccc32)N1` (stereo unspecified), the growth is reported as 16.1% (inactive). `COc1cc(-c2cc(-c3cccc(OCC(=O)O)c3)[nH]c(=O)c2C#N)cc(OC)c1OC` was tested, and the growth was 93.7% (inactive). With `CSc1ccc(C(=O)Nc2ccc3nn(/C(C#N)=C/c4ccccn4)nc3c2)cc1` the growth was -33.8% (active). In the case of `CSc1ccc(NC(=O)c2ccc3nn(/C(C#N)=C/c4ccccn4)nc3c2)cc1`, the growth is reported as -47.8% (active). With `CC1CCCCN1CCCNC(=O)N/C(N)=N/c1nc2ccccc2s1` (stereo unspecified) the growth was 26.8% (inactive). `O=C(O)c1ccc(-c2ccc(/C=N/NC(=O)c3[nH]c4ccc(Br)cc4c3-c3ccccc3)s2)cc1` was tested, and the growth was 7.68% (active). In the case of `CSc1ccccc1NC(=O)c1ccc2nnn(/C(C#N)=C/c3ccccn3)c2c1`, the growth is reported as -27.5% (active). With `Clc1cccc(Cl)c1/C=C/c1cc(/C=C/c2ccc(Br)cc2)c2ccccc2n1` the growth was 85% (inactive). `C=C1CC[C@@H]2[C@]3(C)COC(c4cn[nH]c4-c4ccc(OC)cc4)O[C@@H]3CC[C@@]2(C)[C@@H]1C/C=C1/C(=O)OCC1O` (stereo partly specified) was tested, and the growth was 0.599% (active). For `CSc1ccc(C(=O)Nc2ccc3nnn(/C(C#N)=C/c4ccccn4)c3c2)cc1`, the growth was 12.6% (inactive). With `CC(=O)Nc1cccc(Nc2nccc(N[C@@H](C)c3ccccc3)n2)c1` the growth was 24.9% (inactive). With `O=C(N/N=C/c1ccc(-c2ccc(O)cc2)s1)c1[nH]c2ccc(Br)cc2c1-c1ccccc1` the growth was -8.51% (active). In the case of `COc1cc(CNC(=O)/C=C/c2ccc3c(c2)OCO3)ccc1OCc1cn(-c2cccc(C(F)(F)F)c2)nn1`, the growth is reported as 52.2% (inactive). For `O=C(O)c1ccc(-c2ccc(/C=N/NC(=O)c3[nH]c4ccc(Br)cc4c3-c3ccccc3)o2)cc1`, the growth was -0.481% (active). With `CCCCOc1ccc(NC(=O)c2sc3nc(C)ccc3c2N)cc1` the growth was 42% (inactive). For `Cc1ccc2c(N)c(C(=O)Nc3ccc(-c4ccccc4)cc3)sc2n1`, the growth was 55.4% (inactive). `COc1ccc2nc(Nc3cccc(NC(=O)c4ccc(CN5CCCN(C)CC5)c(C(F)(F)F)c4)c3)ccc2c1` was tested, and the growth was -43.6% (active). With `N#Cc1c(-c2cccnc2)cc(-c2ccc3ccccc3c2)[nH]c1=O` the growth was 82% (inactive).
